From PubChem
Pf growth 48h: P. falciparum growth inhibition at 48 hours (one generation); P. falciparum luciferase growth in erythrocytes, 48 h; Potency, µM (doses to about 28.7 µM), without a hit: top-dose activity change, negative = inhibition, usual class: inhibitors; hit rate 5.9% among 310,000; AID 504832; also: potency is read from the fitted curve at half-maximal effect; % is scaled to controls: 0 for no effect and ±100 for the full control effect
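First compound was added to culture medium, then infected red cells at 0.1% parasitemia and 2% hematocrit (final). After incubation at 37 C under 5% CO2, luciferase detection reagent was dispensed and light output recorded.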
Pf growth 96h: P. falciparum growth inhibition at 96 hour, primary screen for plastid delayed-death inhibitors | P. falciparum luciferase reporter growth, 96 h | Potency, µM (series often up to 28.7 µM), for the others: top-dose activity change, negative = inhibition, hits mostly inhibitors | hit rate 6.9% among 320,000; also: potency is read from the fitted curve at half-maximal effect; % is scaled to controls: 0 for no effect and ±100 for the full control effect
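Compounds incubated with erythrocytes infected by luciferase-expressing P. falciparum (2% hematocrit, 0.05% parasitemia final) for 96 hours, 37 C in 5% CO2. Growth inhibition scored as decreased luciferase luminescence.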
CHX counter: affects cycloheximide protein synthesis inhibition readout, counter-screen; cell reporter, cycloheximide protein synthesis inhibition counterscreen; max response, %; hit rate 12% among 300,000; in the data active = max response mostly above about 13%, no sharp cut-off; inactive = mostly below about 14%; also: read at 38.3 µM for the half of the compounds with a filed dose; 0% is about no effect
AMA1-RON2 inh: disrupts binding of P. falciparum AMA1 to RON2. Potency, µM (highest dose often 58.2 µM), for inactives: top-dose activity change, negative = inhibition, usual class: inhibitors. AlphaScreen AMA1-biotinylated RON2 peptide binding. AID 720542. hit rate 0.2% among 360,000;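 also: potency is read from the fitted curve at half-maximal effect; 0% = vehicle wells and -100% = peptide control; nearly all actives have a fitted effect of over 45% in size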
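AMA1 (3D7) with his tag at 25 nM final met compounds first, then biotinylated RON2 peptide at 25 nM; detection used donor plus acceptor beads, 10 µg/mL apiece, read by AlphaScreen after 30 min at room temperature.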
Shiga toxin inh: inhibitors of Shiga toxin in Vero cells. inhibition, % at 38.7 µM. Vero cells, Shiga toxin protein synthesis inhibition reporter. hit rate 9.2% among 290,000; in the data active = inhibition mostly above about 28%, no sharp cut-off; inactive = mostly below about 43%; also: 0% is about no effect
SARS PLpro yeast: inhibitors of SARS-CoV papain-like protease in yeast; S. cerevisiae expressing SARS-CoV PLpro, growth rescue; Potency, µM (series often up to 32.9 µM), for inactives: at the top dose activity, positive = growth rescue, usual class: activators; hit rate 0.19% among 330,000; AID 485353; calls by dose curve; also: potency is read from the fitted curve at half-maximal effect; 0% is about no effect; nearly all actives have a fitted effect of over 55% in size
* marks the source's active call; other numbers are inactive results; ? = inconclusive; / = not tested or not shown. Only some compounds are listed: those with a hit (about 19% of all), similar ones and a draw of the others. Unless noted, calls follow the shape of the dose curve; as a rule, active = well fitted curve in the direction sought with a large enough effect; inconclusive = small, poorly fitted or top-dose-only effect, or another doubt; inactive = no such curve, though single readings can be large; an effect the other way counts as inactive or inconclusive.

SMILES	Pf growth 48h	Pf growth 96h	CHX counter	AMA1-RON2 inh	Shiga toxin inh	SARS PLpro yeast
COC(=O)c1sccc1NC(=O)/C=C/c1ccc(Cl)cc1	119.6%	13.1µM*	8.9	2.6%	39.3	-1.3%
CCOC(=O)CC(=O)CSc1nnc2c(n1)[nH]c1ccccc12	18.7%	162.5%	19.8*	21.6%	70.1	-8.0%
CC(=O)c1ccc(N2CCN(C(=O)c3cn(Cc4ccccc4)nc3-c3cccnc3)CC2)c(F)c1	13.1µM*	9.28µM*	/	8.9%	/	2.2%
O=C(Nc1nnc(CCN2CCOCC2)s1)C1CCCCC1	-2.2%	/	-5.4	-3.0%	23.5	9.8%
NC(=O)c1cccnc1Oc1ccccc1	-1.1%	17.9%	-1.5	-7.3%	-6.6	0.6%
Cc1ccccc1CN(C)Cc1cc(=O)oc2c(C)c(C)ccc12	?	?	23.0*	-4.7%	48.9	-14.0%
CCOC(=O)C1CCCN(C(=O)c2cn(CC)c3ccc(S(=O)(=O)N4CCCC4)cc3c2=O)C1 (stereo not drawn)	11.7µM*	/	-3.3	8.2%	-9.3	-4.2%
C=CCN(c1ccccc1)S(=O)(=O)c1cccc(C(=O)Nc2ncccc2C)c1	?	1.8%	/	42.6%	/	2.9%
COc1cc(C(=O)Nc2ccc(N(C)C)cc2)c([N+](=O)[O-])cc1OC	75.6%	7.9%	40.7*	-18.5%	107.0*	1.1%
COC(=O)c1ccccc1NC(=O)c1noc2c1CCC2	3.29µM*	1.04µM*	0.9	-15.8%	-4.6	1.4%
CSc1ccccc1NC(=O)c1noc2c1CCC2	13.1µM*	/	38.0*	-8.4%	99.7*	-15.7%
O=C(Nc1ncccc1O)c1ccc(S(=O)(=O)NCc2ccco2)cc1	/	/	/	43.6%	/	/
COc1ccc2[nH]c(=O)c(-c3noc(-c4ccccc4)n3)cc2c1	?	?	66.4*	-10.7%	105.8*	7.1%
COc1ccc(/C=C2\SC(=O)N(CCCC(=O)Nc3cc(Cl)ccc3C(=O)O)C2=O)cc1	/	/	/	15.1%	/	-7.2%
O=C(CCc1ccc(O)cc1)c1c(O)cc(O)cc1O[C@@H]1O[C@H](CO)[C@@H](O)[C@H](O)[C@H]1O	?	36.3%	-1.1	-5.1%	1.3	-3.3%
CC(C)C(OC(=O)c1cccs1)C(=O)NCc1ccccc1 (stereo not drawn)	31.5%	-4.1%	-2.9	0.0%	-9.4	-1.1%
c1ccc2c(c1)-c1nc3ccccc3cc1C2N1CCCCC1 (stereo not drawn)	/	/	/	-1.6%	/	/
CCOC(=O)c1cn(CC)c2c(ccc3ccccc32)c1=O	51.2%	-2.1%	34.7*	22.1%	41.8*	3.1%
CCC(NC(=O)CCCc1ccccc1)c1ccccc1 (stereo not drawn)	-7.4%	?	-1.5	10.2%	0.5	7.9%
COc1cccc(/C=N/NC(=O)c2cc3c(OC)cccc3[nH]2)c1O	?	1.85µM*	-2.3	39.1%	1.3	-11.1%
Cc1ccc(C2(C)NC(=O)N(CC(=O)Nc3cc(S(=O)(=O)N4CCOCC4)ccc3OC(C)C)C2=O)cc1 (stereo not drawn)	/	/	/	-3.5%	/	/
Cc1ccc(C)c(Cn2nnc3c(=O)[nH]c(C4CCN(C(=O)c5cccs5)CC4)nc32)c1	/	-22.8%	-3.8	-7.2%	3.1	11.6%
CCOC(=O)C1(Cc2cccc(OC)c2)CCN(Cc2cnc(C)s2)CC1	?	9.28µM*	0.3	-18.2%	19.9	-0.8%
COc1cc(/C=C2\SC(=Nc3ccccc3OC)NC2=O)ccc1O	-16.4%	22.2%	16.0*	18.8%	-1.8	0.6%
O=C1CC[C@@H]2C[C@@]3(C[C@@H]4CCN1[C@H]24)Nc1cc([N+](=O)[O-])ccc1NC3=NCc1ccccc1	/	/	/	-2.6%	/	/
SMILES	Pf growth 48h	Pf growth 96h	CHX counter	AMA1-RON2 inh	Shiga toxin inh	SARS PLpro yeast
CC(C)C(=O)NCCSc1c[nH]c2ccccc12	2.1%	11.7µM*	-5.4	-5.0%	-4.2	2.5%
Cc1cccc(NC(=O)C(C)Sc2nc3ccccc3c(=O)n2CCCN2CCOCC2)c1 (stereo not drawn)	13.1µM*	8.28µM*	/	-0.3%	/	-0.7%
CCn1ccnc1CN(C)Cc1cn(C)nc1-c1ccccc1F	-4.2%	9.28µM*	-2.4	15.4%	16.2	0.2%
CCOc1ccc(S(=O)(=O)N(CC)CC)cc1NC(=O)CSCc1c(C)noc1C	?	?	/	4.8%	/	0.9%
O=C(Nc1cccc(F)c1)C1CCCN(c2cnccn2)C1 (stereo not drawn)	5.8%	1.3%	-2.9	-3.8%	-3.1	-12.8%
O=C(CN1C(=O)/C(=C/c2ccccc2F)Sc2ccccc21)NCC1CCCO1 (stereo not drawn)	-2.6%	-4.3%	2.3	5.0%	9.8	0.9%
